Compound activity deposited in PubChem by several laboratories.
hiPSC survival: hiPSC single-cell survival enhancement; survival enhancement, % at 20 µM; ATPlite luminescence; 100% = ROCK inhibitor wells, 0% = DMSO; AID 602274; 360,000 tested, 0.044% active; in the data active = survival enhancement above about 18%;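 also: cells exposed to compounds for 16 hours before the ATP read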
Cardio protect: modulators protecting cardiomyocytes from myocardial damage. protection from H2O2 cell death, % at 20 µM. H9c2 cardiomyocytes, H2O2 injury protection, ATPLite, 2 h. 360,000 tested, 0.63% active;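 active = compounds giving at least 50% protection of heart cells from peroxide-induced death in the single-dose screen, raw or plate-pattern-corrected value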
ABCB6 inh 2: human ABCB6 transporter inhibition; K562-ABCB6 porphyrin accumulation, flow cytometry, 1 h; stronger effect = lower value; 360,000 tested, 0.19% active; fluorescence ratio to DMSO, % at 10 µM; Q9NP58; AID 602162;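 active = fluorescence ratio to DMSO below 75%, the collection mean minus 3 SD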;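 also: signal is porphyrin accumulated inside mitochondria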
Target sequence (Q9NP58 whole entry, looked up): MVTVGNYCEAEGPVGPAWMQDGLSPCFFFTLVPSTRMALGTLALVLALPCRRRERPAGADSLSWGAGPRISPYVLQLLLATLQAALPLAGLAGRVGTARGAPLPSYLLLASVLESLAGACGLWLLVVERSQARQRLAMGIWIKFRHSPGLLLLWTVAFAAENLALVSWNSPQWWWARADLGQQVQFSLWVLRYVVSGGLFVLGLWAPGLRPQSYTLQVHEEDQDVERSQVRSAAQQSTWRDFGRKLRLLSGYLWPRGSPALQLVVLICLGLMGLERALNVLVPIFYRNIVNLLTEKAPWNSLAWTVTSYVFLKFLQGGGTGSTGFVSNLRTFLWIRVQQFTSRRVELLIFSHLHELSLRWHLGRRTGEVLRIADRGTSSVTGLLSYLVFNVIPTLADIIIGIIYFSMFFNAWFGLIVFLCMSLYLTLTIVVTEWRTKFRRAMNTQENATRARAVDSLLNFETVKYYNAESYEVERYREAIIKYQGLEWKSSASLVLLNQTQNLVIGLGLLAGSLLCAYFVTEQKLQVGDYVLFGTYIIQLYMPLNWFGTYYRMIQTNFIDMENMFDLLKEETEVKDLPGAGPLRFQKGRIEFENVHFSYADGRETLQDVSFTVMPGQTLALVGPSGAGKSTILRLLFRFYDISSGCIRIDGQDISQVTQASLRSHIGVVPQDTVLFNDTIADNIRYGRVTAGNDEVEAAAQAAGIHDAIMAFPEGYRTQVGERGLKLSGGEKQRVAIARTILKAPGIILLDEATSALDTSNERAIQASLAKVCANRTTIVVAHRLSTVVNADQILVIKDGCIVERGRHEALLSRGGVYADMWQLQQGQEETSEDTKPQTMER
MIN6 prolif: inducers of beta-cell replication in MIN6 cells; MIN6 cells proliferation, ATPlite luminescence, 48 h; cells starved in 0.2% serum; 100% = growth in 10% serum; proliferation, % at 10 µM; 330,000 tested, 0.29% active;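 active = compounds whose signal lies at least 3.5 SD above the mean of all wells on their plate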
Myeloid diff MLP: compounds promoting myeloid differentiation | ER-HoxA9 myeloid progenitors, lysozyme-GFP differentiation, flow cytometry | calls only at 10 µM | 360,000 tested, 1% active | AID 624256;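 active = normalized GFP-positive differentiation at or above the plate's own cutoff, the solvent-only control mean plus 3 SD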;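 also: cells exposed to compound for four days before flow analysis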
Large screens that a line does not name were inactive. Shown are actives, neighbours in structure and some others; about 2.2% of the full set was active somewhere.

Fc1ccc2c(c1)nnn2C1CCN(Cc2nnnn2C2CCCCC2)CC1	none
CCN(CC)c1ccc(/C=C2\C(=O)NC(=S)N(C)C2=O)o1	Myeloid diff MLP active
Fc1ccccc1CNCCc1c[nH]c2ccccc12	none
CC[n+]1c(-c2ccccc2)c2cc(N)ccc2c2ccc(N)cc21	Myeloid diff MLP active (no result: MIN6 prolif)
CC(=Nc1ccc2c(c1)CCC2)c1c(O)n(C2CCCCC2)c(=O)[nH]c1=O	none
COc1ccc(Cn2c(N)c(C(=O)NCc3ccco3)c3nc4ccccc4nc32)cc1	Myeloid diff MLP active
CCN(CC)c1ccc(C=C2C(=O)N(C)C(=S)N(C)C2=O)o1	none
COc1cccc(NP(=O)(Oc2ccc(Cl)cc2)Oc2ccc(Cl)cc2)c1	none
CC1(C)N=C(c2ccccc2)[C@@H]2C(c3ccc([N+](=O)[O-])cc3)N21 (some centres not stated)	none
COc1ccc(-n2c(/C=C/c3ccc(O)cc3)nc3ccccc3c2=O)cc1	Cardio protect 53
CC1CN(CC(=O)c2ccccc2Cl)CC(C)O1 (configuration not stated)	none
COc1ccc2c3c([nH]c2c1)C(C)=NCC3	Myeloid diff MLP active
O=c1c2ccccc2nc(/C=C/c2ccc(O)cc2)n1-c1cccc(O)c1	none
CCOC(=O)C1(CCCc2ccccc2)CCN(C2CCC2)CC1	none
CCCCn1c(=O)c(C(=O)Nc2cnccn2)c(O)c2ccccc21	Myeloid diff MLP active
COC(=O)C1=C(c2cc3ccccc3s2)C[C@@H]2CC[C@H]1N2C(=O)N1CCCC1	none
COc1cc(/C=C/C(=O)c2c(O)n(CCc3ccccc3)c(=O)[nH]c2=O)ccc1O	Myeloid diff MLP active
C[C@@H]1CC[C@H]2[C@@H](C)C(=O)O[C@@H]3O[C@@]4(C)CC[C@@H]1[C@]32OO4	Myeloid diff MLP active
c1ccc2c(CN3CCN(C4CCCCC4)CC3)c[nH]c2c1	none
Nc1c(C(=O)NCc2ccco2)c2nc3ccccc3nc2n1Cc1ccc(F)cc1	Myeloid diff MLP active
CC(C)N1C(=O)CCC1C(=O)N1CCC2(CC1)OCCO2 (configuration not stated)	none
CN1C[C@H](CO)C=C2c3cccc4[nH]cc(c34)C[C@H]21	none
CC1=C[C@@H]2c3cccc4[nH]cc(c34)C[C@H]2N(C)C1	Myeloid diff MLP active
COc1ccc(CCNC(=O)c2c(N)n(CCN3CCOCC3)c3nc4ccccc4nc23)cc1OC	Cardio protect 57
CCN(CC)c1ccc(/C=C2\C(=O)NC(=S)N(c3ccc(OC)cc3OC)C2=O)o1	Myeloid diff MLP active
CC(C)(C)C(O)C(Oc1ccc(Cl)cc1)n1cncn1 (configuration not stated)	none
CN(C)c1ccc(NC(=O)CN2C(=O)CN=C(c3ccccc3)c3ccccc32)cc1	Myeloid diff MLP active
CN(C)CC#CCC(O)(c1ccccc1)C1CCCC1 (configuration not stated)	none
Cc1ccc(-n2c(/C=C/c3ccc4c(c3)OCO4)nc3ccccc3c2=O)cc1	none (no result: hiPSC survival, Cardio protect, ABCB6 inh 2, Myeloid diff MLP)
Cc1nc2cc([N+](=O)[O-])ccc2c(=O)n1-c1ccccc1[N+](=O)[O-]	none
COc1ccccc1OP(=O)(Nc1cccnc1)Oc1ccccc1OC	Cardio protect 60
CCCCn1c(=O)c(C(=O)Nc2cccc(C)c2)c(O)c2ccccc21	none
COc1ccc(-n2c(/C=C/c3ccc(O)c(OC)c3)nc3ccccc3c2=O)cc1	Cardio protect 88, Myeloid diff MLP active
O=c1c2ccccc2nc(/C=C/c2ccc(O)cc2)n1-c1ccc(O)cc1	Cardio protect 55
CCOP(=S)(OCC)Oc1ccc2c(C)c(Cl)c(=O)oc2c1	none (no result: MIN6 prolif)
O=C(Nc1cccc(Br)c1)c1c(O)c2c(n(Cc3ccccc3)c1=O)CCCC2	Myeloid diff MLP active
CC(=O)N1CCC2(CC1)CC(=O)c1cc(OCC(=O)N3CCC4(CC3)OCCO4)ccc1O2	none
Cc1ccc2ccccc2c1NC(=O)CNC1CCCCC1	none
CCn1ccnc1CN1CCCC(C(=O)c2ccc(SC)cc2)C1 (configuration not stated)	Myeloid diff MLP active
CCOc1ccc(C2C(C#N)=C(N)Oc3c2c(=O)oc2ccccc32)cc1 (configuration not stated)	none
CCCCn1c(O)c(C(C)=NCc2cc(OC)cc(OC)c2)c(=O)[nH]c1=O	Myeloid diff MLP active
c1ccc2c(CN3CCCCCCC3)c[nH]c2c1	Myeloid diff MLP active
COc1cccc(-n2c(/C=C/c3ccc(O)c(O)c3)nc3ccccc3c2=O)c1	Cardio protect 72
